# The supplement of paper PMC6555819
# Test system: VDR:RXRa (NR concentration 270 nM, RXRa partner concentration 90 nM)
# Experiment: PBM binding z-score (relative to random genomic background probes); higher = stronger binding; sequences stand for … in GC…GCGATTGACAGCGTAGAATGAAGG
# Experimental: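 Protein-binding microarray (Agilent 4x180K custom design, double-stranded 60-nt probes: 5' GC cap, 34-nt variable region, 24-nt constant primer region; full probe sequence given). Purified or IVT nuclear receptor:RXRα heterodimers (3:1 NR:RXRα, mostly 270:90 nM) or homodimers were incubated for 1 h in PBS with 2% milk and no ligand, then detected with Alexa488 antibodies. Fluorescence from o1-orientation probes (~5 replicates averaged) was converted to z-scores against 500 random hg19 background probes. Variable regions are seed direct-repeat (DR0–DR5) sites, all their single-nucleotide variants and half-site ablations.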
row,Sequence,PBM binding z-score
1,TCTAGTCGGTCAAAGGTCACACACTCGAAATGCG,5.65
2,ATATGTAGGTTAGCTGGGGTCCTTCAGACTAGGC,0.978
3,CCTTACGGGTCACGAGGTTGTAGCACGACGAGCG,5.26
4,CGAACTAGGTCATTGACAGGACAATGAATAGTAA,2.62
5,TCTTGTAGATCGATAGAGGTTAAGAAAGTGCGCT,1.45
6,TCTAGTTGGTCACGGAGGTCCCACACGACGGGTA,1.19
7,CGTCAAAGGTCAATGCTAGGTCAGTGAAAGCATT,6.01
8,CCGAGTTGGTCAAGGTCACACACGCTATAGGTAC,4.7
9,CGAACAAGGTCACCAGGACAGTGAAGAGGTTGGA,4.8
10,TCTCGGAGGAAACGAAAGGTCAGAGCTCGACATC,2.44
11,CAAACCAGGTCAAGAGGTCAAAGTCCGCTTCCCG,6.45
12,GATACAGGGTCGGCTAGAGGCCAGAGTATGGAAA,0.547
13,TCTTGTAGATCAACAGGAGGTTAATAAAGATCGA,0.648
14,ACTCGGAGGACAAAGGTCAGGGCTACGCCAGTGA,3.43
15,GCATATAGGTAATACAAGGTCAAAGTCCGATTGT,4.39
16,CGAACTAGGTCAAAGGACATTGAAAGGCGACGTA,1.88
17,AGTCAAAGTTCATCTAGGTAACATAAGATATGCT,5.33
18,GCTGCGAGGTCAACTGATGGTCAGCTAAAGCTCG,5.48
19,ATATGTAGGTTAGCTGGGGTCATTCACACTAGGC,6.32
20,CCGAGAAGGTTACGAGGGGGCATTCAGTGCGAAT,6.24

row,Sequence,PBM binding z-score
1,CGTCCAAGGTCAAGGTCAATGAAAGAGACTCGAA,5.07
2,CGAACTAGGTCATCCAGGACCGTGAATACATTGA,2.39
3,TCTGCTAGGTCAACGTTGGTCAGCTAATCTGCTA,1.46
4,AGAATGAGGTTACCAAAGGTCAGGGAAACGCTTG,5.67
5,AGTCAAAGTTGAGGACGAGGTAACGTAAAGCACG,0.263
6,GATACAGGGTCAAGGTCAGAGTACGCGTATTGAT,5.53
7,TTGCCAAGGTGAAAGGTCGTTGATGCACGCCTTG,3.23
8,AATACAGGGTCACGAGGCCAGAGTAGGTACGAAT,5.41
9,AGTCAAAGGTCATCTAGGTAACGTAAGATATGCT,6.04
10,AGAATGGGGTTACCAAAGATCAGGGAAACGCTTG,2.66
11,AATACAAGGTCATCGTAGGCCAGAGTACGCACAG,5.17
12,TAGCCTAGGTCACATCGGGCCAGTATACGCTATA,2.43
13,TAGCCTAGGTCATACAGGGGCCAGTATAGAAAGC,2.6
14,GTTACAGGGTCAAGGCCAGAGTACGCGTATTGAT,4.45
15,CCTTACGGGTCCCTCCAGGTTATAGCATCGGAGT,0.0642
16,CGTTCAAGGTCAAAGGTCAGTGAAGAGATGACGG,6.9
17,AACGAAAGGTCGAAGGTGAGTATACCCACCCGAA,2.9
18,CAAACTAGGTCACCGAAAGGTCAAAGTCCGCATG,6.46
19,TAGCCTAGGTCATTCAGGGGCCACTATAGAAAGC,3.95
20,TCTTGTAGATCAATAGAAGTTAAGAAAGTGCGCT,0.744
